Of roughly 7,900 targets only a part is listed; those with a hit were picked by preference. About 0.6% of all pairs of compound and target were hits. Values without a mark were called inactive.
Key:
Test in all cases: log2 fold change, soluble protein after heating vs DMSO (PISA); higher = thermal stabilisation; K562 cells, 10 uM, 30 min; active = over 0.2 and 3.5 SD of the protein, either way, in both replicates (recomputed)
[1] = compound: CC[C@@H]1C(=O)N(C)c2cnc(Nc3ccc(C(=O)NC4CCN(C)CC4)cc3OC)nc2N1C1CCCC1
Summary of the method: (§1)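 K562 cells at 2×10^6 cells/mL were treated for 30 min with 10 μM compound, and aliquots were heated for 3 min over 48°C-58°C before pooling. Extraction used PBS with 0.5% NP-40 at 4°C, and soluble protein was the supernatant after 21,000xg for 90 min, measured by TMTpro 16plex LC-MS/MS with channel sums equalised. Thermal stability values, relative to control samples and from duplicates, are log2 fold changes.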

[2] = compound: CC[C@@H]1C(=O)N(C)c2cnc(Nc3ccc(C(=O)N[C@H]4CC[C@H](N5CCN(CC6CC6)CC5)CC4)cc3OC)nc2N1C(C)C [volasertib]
Summary of the method: as §1

[3] = compound: CC[C@H](C)N1C=C(C2=C(C=C(C=C21)C3=CN=C(C=C3)N4CCNCC4)C(=O)NCC5=C(C=C(NC5=O)C)C)C
Summary of the method: as §1

[4] = compound: CC[C@H](C)[C@@H](C(=O)N[C@@H]([C@@H](C)O)C(=O)N[C@@H](CC(C)C)C(=O)[C@]1(CO1)C)NC(=O)[C@H]([C@@H](C)CC)N(C)C(=O)C [epoxomicin]
Summary of the method: as §1

[5] = compound: CCn1c(C(=O)N(C2CC2)C2CC2)cc2c3c(ncn3C)c(Nc3cc(C)n(C)n3)nc21
Summary of the method: as §1

[6] = compound: CCn1cc(-c2ccnc3[nH]c(-c4cccc(CN(C)C)c4)cc23)c(-c2ccc(NC(=O)N(C)C)cc2)n1
Summary of the method: as §1

[7] = compound: CN(C)CC(=O)Nc1ccc2[nH]c(=O)c3ccccc3c2c1
Summary of the method: as §1

[8] = compound: CN(CCOC1=CC=C(C=C1)C[C@H]2C(=O)NC(=O)S2)C3=CC=CC=N3 (racemic) [rosiglitazone]
Summary of the method: as §1

[9] = compound: CN1C2=C(C3=C1C(=O)N(N=C3)CC4=CC(=CC=C4)N)SC(=C2)S(=O)C
Summary of the method: as §1

[10] = compound: CN1CCC(CNc2ccc3ncc(-c4cccc(OC(F)(F)F)c4)n3n2)CC1
Summary of the method: as §1

[11] = compound: CN1CCN(CCOc2cc(OC3CCOCC3)c3c(Nc4c(Cl)ccc5c4OCO5)ncnc3c2)CC1 [saracatinib]
Summary of the method: as §1

[12] = compound: CN1CCN(c2nc(C3=C(c4c[nH]c5ccccc45)C(=O)NC3=O)c3ccccc3n2)CC1 [sotrastaurin]
Summary of the method: as §1

[13] = compound: CN1CC[C@H](c2c(O)cc(O)c3c(=O)cc(-c4ccccc4Cl)oc23)[C@H](O)C1 [alvocidib]
Summary of the method: as §1

[14] = compound: CN1CCc2c(c3ccccc3n2Cc2ccc(C(=O)NO)cc2)C1 [Tubastatin A]
Summary of the method: as §1

[15] = compound: CNC(=O)C1=CC=CC=C1NC2=NC(=NC=C2Cl)NC3=C(C=C(C=C3)N4CCOCC4)OC
Summary of the method: as §1

[16] = compound: CNC(=O)c1ccc(Nc2ncc(C(F)(F)F)c(NCc3nccnc3N(C)S(C)(=O)=O)n2)cc1 [defactinib]
Summary of the method: as §1

[17] = compound: CNCc1ccc(-c2[nH]c3cc(F)cc4c3c2CCNC4=O)cc1 [rucaparib]
Summary of the method: as §1

[18] = compound: CNc1nc(-c2ccc3c(N)n[nH]c3c2)cc(N2C[C@@H](C(=O)NC3CCCCC3)CC[C@H]2C)n1
Summary of the method: as §1

[19] = compound: COC(=O)N[C@@H](C)CNc1nccc(-c2cn(C(C)C)nc2-c2cc(Cl)cc(NS(C)(=O)=O)c2F)n1 [encorafenib]
Summary of the method: as §1

[20] = compound: COC(=O)[C@H](CCSC)NC(=O)C1=C(C=C(C=C1)NC[C@H](CS)N)C2=CC=CC=C2
Summary of the method: as §1

UniProt P54707, sequence (P54707 whole entry, looked up): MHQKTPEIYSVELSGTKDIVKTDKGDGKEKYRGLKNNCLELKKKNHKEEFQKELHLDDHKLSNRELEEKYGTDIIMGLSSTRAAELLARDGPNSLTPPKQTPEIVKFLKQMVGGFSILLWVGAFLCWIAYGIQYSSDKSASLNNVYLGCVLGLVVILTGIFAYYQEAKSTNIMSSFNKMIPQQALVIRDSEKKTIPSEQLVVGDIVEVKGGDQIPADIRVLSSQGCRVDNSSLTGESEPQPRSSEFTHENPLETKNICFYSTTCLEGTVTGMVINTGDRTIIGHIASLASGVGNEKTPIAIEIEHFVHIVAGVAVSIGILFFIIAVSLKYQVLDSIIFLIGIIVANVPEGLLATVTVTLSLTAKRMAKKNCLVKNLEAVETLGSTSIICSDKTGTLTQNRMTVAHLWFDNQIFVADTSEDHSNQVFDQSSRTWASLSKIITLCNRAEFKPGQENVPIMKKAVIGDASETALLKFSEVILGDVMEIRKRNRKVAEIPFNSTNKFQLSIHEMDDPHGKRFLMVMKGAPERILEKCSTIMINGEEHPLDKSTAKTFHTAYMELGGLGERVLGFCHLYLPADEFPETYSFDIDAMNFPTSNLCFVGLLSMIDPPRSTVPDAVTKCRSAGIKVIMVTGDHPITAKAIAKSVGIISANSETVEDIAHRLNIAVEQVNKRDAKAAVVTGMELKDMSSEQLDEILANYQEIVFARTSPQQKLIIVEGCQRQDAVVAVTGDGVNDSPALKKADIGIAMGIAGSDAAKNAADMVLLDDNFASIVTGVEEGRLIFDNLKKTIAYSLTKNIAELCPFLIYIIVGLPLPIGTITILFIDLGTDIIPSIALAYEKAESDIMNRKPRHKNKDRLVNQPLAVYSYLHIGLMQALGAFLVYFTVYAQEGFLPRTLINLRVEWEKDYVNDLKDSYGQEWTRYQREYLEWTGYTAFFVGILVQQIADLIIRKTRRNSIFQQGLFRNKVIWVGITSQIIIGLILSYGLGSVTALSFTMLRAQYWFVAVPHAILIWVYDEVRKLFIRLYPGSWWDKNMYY
UniProt Q9Y3D8, sequence (Q9Y3D8 whole entry, looked up): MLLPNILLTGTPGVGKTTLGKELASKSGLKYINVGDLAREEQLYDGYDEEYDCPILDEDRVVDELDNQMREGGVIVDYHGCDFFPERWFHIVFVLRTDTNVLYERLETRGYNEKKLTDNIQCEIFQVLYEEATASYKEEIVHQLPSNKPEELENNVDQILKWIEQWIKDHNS
UniProt P00966, sequence (P00966 whole entry, looked up): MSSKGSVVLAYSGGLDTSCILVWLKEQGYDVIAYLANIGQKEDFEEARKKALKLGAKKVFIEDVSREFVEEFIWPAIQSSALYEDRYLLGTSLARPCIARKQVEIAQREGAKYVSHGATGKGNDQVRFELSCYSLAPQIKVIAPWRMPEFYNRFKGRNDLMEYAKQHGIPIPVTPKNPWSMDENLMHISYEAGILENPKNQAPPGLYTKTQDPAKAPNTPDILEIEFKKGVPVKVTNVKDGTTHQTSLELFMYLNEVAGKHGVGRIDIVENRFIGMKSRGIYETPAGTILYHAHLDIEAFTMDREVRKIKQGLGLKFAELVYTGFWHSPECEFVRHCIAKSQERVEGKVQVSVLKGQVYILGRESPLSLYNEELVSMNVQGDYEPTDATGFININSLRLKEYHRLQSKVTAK
UniProt Q96KE9, sequence (Q96KE9 whole entry, looked up): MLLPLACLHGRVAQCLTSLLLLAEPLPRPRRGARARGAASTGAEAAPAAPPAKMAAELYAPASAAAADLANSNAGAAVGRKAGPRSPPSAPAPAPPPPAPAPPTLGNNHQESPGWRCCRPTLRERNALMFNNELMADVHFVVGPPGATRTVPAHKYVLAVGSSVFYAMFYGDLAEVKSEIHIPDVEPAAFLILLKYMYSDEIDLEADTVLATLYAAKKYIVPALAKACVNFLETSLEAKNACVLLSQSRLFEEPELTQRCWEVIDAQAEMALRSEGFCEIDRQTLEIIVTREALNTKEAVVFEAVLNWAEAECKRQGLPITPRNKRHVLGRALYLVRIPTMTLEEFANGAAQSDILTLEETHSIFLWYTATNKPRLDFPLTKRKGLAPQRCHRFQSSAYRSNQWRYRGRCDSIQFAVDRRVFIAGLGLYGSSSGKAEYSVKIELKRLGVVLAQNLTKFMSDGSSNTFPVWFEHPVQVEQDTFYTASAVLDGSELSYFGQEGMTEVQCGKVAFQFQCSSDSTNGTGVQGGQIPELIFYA
UniProt Q9UQB8, sequence (Q9UQB8 whole entry, looked up): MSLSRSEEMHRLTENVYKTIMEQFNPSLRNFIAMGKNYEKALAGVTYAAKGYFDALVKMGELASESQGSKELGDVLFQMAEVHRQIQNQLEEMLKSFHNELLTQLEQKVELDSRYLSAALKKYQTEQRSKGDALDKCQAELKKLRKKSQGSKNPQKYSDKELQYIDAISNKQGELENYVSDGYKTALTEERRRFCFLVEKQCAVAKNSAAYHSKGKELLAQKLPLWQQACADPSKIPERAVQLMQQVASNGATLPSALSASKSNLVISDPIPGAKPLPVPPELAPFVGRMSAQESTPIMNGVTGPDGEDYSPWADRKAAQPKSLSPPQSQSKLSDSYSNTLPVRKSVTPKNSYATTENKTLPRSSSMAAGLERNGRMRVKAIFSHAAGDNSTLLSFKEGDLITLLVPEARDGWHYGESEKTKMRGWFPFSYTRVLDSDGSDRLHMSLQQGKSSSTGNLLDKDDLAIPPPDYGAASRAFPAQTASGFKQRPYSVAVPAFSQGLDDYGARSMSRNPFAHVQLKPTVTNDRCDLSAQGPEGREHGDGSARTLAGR
UniProt P40616, sequence (P40616 whole entry, looked up): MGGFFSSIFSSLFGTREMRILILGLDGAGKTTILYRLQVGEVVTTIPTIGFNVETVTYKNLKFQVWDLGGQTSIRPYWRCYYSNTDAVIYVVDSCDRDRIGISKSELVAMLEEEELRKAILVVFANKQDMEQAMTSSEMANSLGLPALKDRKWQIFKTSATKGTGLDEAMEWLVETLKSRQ
UniProt P49189, sequence (P49189 whole entry, looked up): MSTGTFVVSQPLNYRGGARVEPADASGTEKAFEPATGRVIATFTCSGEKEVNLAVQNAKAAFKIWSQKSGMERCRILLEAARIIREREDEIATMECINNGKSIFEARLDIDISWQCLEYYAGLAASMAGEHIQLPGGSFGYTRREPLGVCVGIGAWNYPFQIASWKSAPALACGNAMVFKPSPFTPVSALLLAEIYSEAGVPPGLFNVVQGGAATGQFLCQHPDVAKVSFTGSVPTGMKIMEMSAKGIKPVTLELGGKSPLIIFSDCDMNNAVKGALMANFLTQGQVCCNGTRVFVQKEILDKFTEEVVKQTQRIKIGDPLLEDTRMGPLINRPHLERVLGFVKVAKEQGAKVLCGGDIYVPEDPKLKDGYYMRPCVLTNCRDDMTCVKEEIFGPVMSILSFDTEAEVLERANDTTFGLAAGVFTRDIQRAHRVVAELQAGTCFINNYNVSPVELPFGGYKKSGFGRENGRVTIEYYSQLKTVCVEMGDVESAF
UniProt O95870, sequence (O95870 whole entry, looked up): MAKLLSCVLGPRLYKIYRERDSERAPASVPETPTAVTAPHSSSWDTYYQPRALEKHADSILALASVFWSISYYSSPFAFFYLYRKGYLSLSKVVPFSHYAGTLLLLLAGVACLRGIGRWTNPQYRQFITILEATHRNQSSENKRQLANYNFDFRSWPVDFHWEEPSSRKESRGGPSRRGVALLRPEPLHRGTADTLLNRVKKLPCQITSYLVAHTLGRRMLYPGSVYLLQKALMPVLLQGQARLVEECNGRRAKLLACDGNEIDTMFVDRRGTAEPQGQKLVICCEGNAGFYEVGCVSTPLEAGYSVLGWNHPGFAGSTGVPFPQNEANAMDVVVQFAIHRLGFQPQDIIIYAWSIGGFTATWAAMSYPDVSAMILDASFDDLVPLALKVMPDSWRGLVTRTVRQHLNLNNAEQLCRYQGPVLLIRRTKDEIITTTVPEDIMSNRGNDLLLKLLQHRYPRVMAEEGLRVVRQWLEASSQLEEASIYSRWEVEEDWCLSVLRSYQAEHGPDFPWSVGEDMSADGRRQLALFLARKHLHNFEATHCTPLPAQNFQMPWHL
UniProt Q9UII2, sequence (Q9UII2 whole entry, looked up): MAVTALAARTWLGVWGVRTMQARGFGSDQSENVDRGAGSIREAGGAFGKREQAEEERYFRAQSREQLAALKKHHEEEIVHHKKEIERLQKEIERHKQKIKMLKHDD
UniProt O00170, sequence (O00170 whole entry, looked up): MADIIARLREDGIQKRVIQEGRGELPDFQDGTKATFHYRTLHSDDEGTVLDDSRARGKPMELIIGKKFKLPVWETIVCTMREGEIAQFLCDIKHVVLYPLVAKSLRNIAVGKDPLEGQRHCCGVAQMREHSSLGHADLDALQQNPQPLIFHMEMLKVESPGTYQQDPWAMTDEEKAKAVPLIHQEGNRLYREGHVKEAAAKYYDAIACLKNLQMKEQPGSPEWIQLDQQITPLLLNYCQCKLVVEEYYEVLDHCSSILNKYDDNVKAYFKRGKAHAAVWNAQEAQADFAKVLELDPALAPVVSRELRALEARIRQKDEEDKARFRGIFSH
UniProt Q9Y2Y0, sequence (Q9Y2Y0 whole entry, looked up): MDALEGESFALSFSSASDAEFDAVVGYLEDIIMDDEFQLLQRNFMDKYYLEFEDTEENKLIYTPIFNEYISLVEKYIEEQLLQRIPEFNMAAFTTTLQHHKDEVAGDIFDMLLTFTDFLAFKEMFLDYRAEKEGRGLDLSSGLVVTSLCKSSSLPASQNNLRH
UniProt P53680, sequence (P53680 whole entry, looked up): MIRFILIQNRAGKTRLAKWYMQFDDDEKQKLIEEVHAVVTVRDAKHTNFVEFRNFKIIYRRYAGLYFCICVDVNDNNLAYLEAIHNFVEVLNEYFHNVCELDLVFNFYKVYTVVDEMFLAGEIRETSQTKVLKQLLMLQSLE

Row | Target | log2 fold change [1] | log2 fold change [2] | log2 fold change [3] | log2 fold change [4] | log2 fold change [5] | log2 fold change [6] | log2 fold change [7] | log2 fold change [8] | log2 fold change [9] | log2 fold change [10] | log2 fold change [11] | log2 fold change [12] | log2 fold change [13] | log2 fold change [14] | log2 fold change [15] | log2 fold change [16] | log2 fold change [17] | log2 fold change [18] | log2 fold change [19] | log2 fold change [20]
1 | ACSF3 (UniProt Q4G176) | -0.014 | -0.093 | 0.039 | 0.152 | 0.034 | -0.17 | 0.008 | 0.125 | 0.016 | -0.116 | 0.079 | 0.002 | 0.026 | -0.067 | 0.099 | -0.058 | -0.051 | -0.016 | 0.146 | -0.019
2 | BTBD6 (UniProt Q96KE9) | 0.017 | 0.001 | -0.033 | -0.059 | -0.163 | -0.356 | 0.066 | 0 | -0.112 | -0.021 | -0.031 | 0.021 | -0.143 | 0.211 | -0.141 | -0.131 | 0.327 | 0.082 | -0.101 | -0.009
3 | AP2S1 (UniProt P53680) | 0.035 | 0.018 | -0.024 | -0.022 | 0.023 | -0.008 | -0.071 | 0.02 | -0.005 | 0.037 | 0.012 | 0.009 | -0.009 | 0.009 | 0.077 | 0.038 | 0.019 | -0.012 | 0.077 | 0.025
4 | ALDH9A1 isoform 3 (UniProt P49189) | 0 | -0.003 | -0.048 | 0.011 | 0.003 | -0.025 | -0.01 | -0.004 | -0.065 | -0.027 | -0.019 | 0.01 | -0.007 | -0.024 | 0.05 | -0.024 | -0.054 | -0.009 | -0.016 | -0.005
5 | BTAF1 (UniProt O14981) | -0.087 | -0.265 (active) | 0.061 | 0.086 | -0.047 | -0.07 | 0.027 | -0.042 | -0.055 | -0.09 | 0.087 | 0.001 | -0.022 | -0.041 | -0.027 | -0.074 | -0.089 | -0.012 | 0.026 | 0.007
6 | ATP12A isoform 2 (UniProt P54707) | 0.081 | 0 | -0.029 | 0.013 | 0.04 | -0.031 | -0.047 | 0.015 | -0.085 | 0.242 (active) | 0.011 | 0.031 | -0.026 | -0.019 | 0.002 | -0.072 | -0.027 | 0.023 | -0.015 | -0.005
7 | BZW2 (UniProt Q9Y6E2) | -0.193 | -0.367 (active) | 0.042 | 0.043 | -0.019 | -0.016 | 0.02 | 0.046 | -0.037 | -0.298 (active) | -0.007 | -0.032 | -0.086 | -0.004 | -0.006 | -0.057 | -0.022 | 0.001 | 0.058 | -0.026
8 | ATP1B3 (UniProt P54709) | 0.06 | 0.094 | -0.022 | -0.033 | 0.04 | -0.028 | 0.012 | -0.011 | -0.063 | 0.168 | -0.019 | 0.084 | -0.038 | -0.014 | 0.004 | -0.047 | -0.033 | 0.016 | -0.023 | 0.034
9 | AK6 (UniProt Q9Y3D8) | -0.304 | -0.438 (active) | -0.001 | 0.08 | -0.081 | -0.007 | 0.148 | 0.074 | 0.027 | -0.322 | -0.154 | -0.121 | -0.045 | 0.03 | 0.018 | -0.095 | 0.092 | -0.053 | 0.095 | -0.09
10 | BAIAP2 (UniProt Q9UQB8) | -0.045 | -0.089 | 0.082 | 0.14 | -0.011 | -0.05 | -0.019 | 0.038 | -0.015 | -0.142 | 0.009 | -0.016 | -0.017 | 0.036 | -0.103 | -0.097 | 0.014 | -0.017 | 0.006 | -0.022
11 | AIP (UniProt O00170) | -0.115 | -0.372 (active) | 0.054 | 0.172 | -0.006 | -0.051 | 0.057 | 0.053 | -0.085 | -0.047 | 0.009 | -0.038 | -0.079 | 0.034 | 0.028 | -0.068 | -0.015 | -0.046 | 0.065 | -0.025
12 | ATP5IF1 (UniProt Q9UII2) | -0.149 | 0.141 | -0.078 | -0.041 | 0.021 | 0.013 | -0.13 | -0.02 | -0.04 | 0.037 | -0.111 | 0.111 | 0.013 | -0.039 | -0.014 | 0.046 | -0.011 | 0.011 | -0.063 | -0.244 (active)
13 | ABHD16A (UniProt O95870) | 0.134 | 0.079 | -0.01 | -0.008 | -0.092 | -0.09 | -0.018 | -0.003 | -0.076 | 0.283 | 0.01 | 0.214 | -0.033 | 0.004 | 0.031 | -0.065 | -0.017 | 0.162 | -0.05 | 0.031
14 | ARL1 (UniProt P40616) | 0.072 | -0.113 | 0.023 | 0.028 | 0.014 | -0.05 | 0.025 | 0.032 | -0.157 | 0.059 | 0.117 | -0.049 | -0.068 | 0.031 | -0.017 | 0.03 | -0.012 | 0.058 | 0.117 | -0.178
15 | ARL2BP (UniProt Q9Y2Y0) | -0.222 | -0.682 (active) | 0.023 | -0.008 | -0.022 | -0.048 | 0.032 | 0.019 | -0.062 | -0.183 | 0.093 | -0.047 | -0.021 | 0.082 | 0.002 | -0.153 | 0.055 | 0.147 | -0.12 | -0.055
16 | ASS1 (UniProt P00966) | 0.02 | 0.024 | 0.412 | 0.025 | -0.024 | 0.04 | -0.072 | 0.071 | 0.025 | -0.005 | 0.062 | 0.088 | -0.098 | -0.183 | -0.047 | -0.007 | 0.11 | -0.122 | -0.018 | 0.045
